Source: PubChem (Broad Institute)
The sample as a whole holds a higher share of hits than the screen did.
NOMO-1 viab – STK33 inhibitor candidate reducing NOMO-1 cell viability; AID 2330; inhibition, % (concentration not given with the values); hit rate 7.5% among 37,000; NOMO-1 AML viability, CellTiter-Glo luminescence, 72 h; in the data active = inhibition above about 80%; inconclusive = no clear call, values can overlap the other calls
PD-1 reversal – reversal of PD-1 mediated T-cell inhibition. 29,000 tested, under 10 active. activation, % (no concentration beside the values). primary human CD4 T cells, PD-L1 beads, CellTiter-Glo 96 h; call rule not given here
STK33 inh – human STK33 kinase inhibition; Q9BYT3; ADP-Glo luminescence, MBP substrate; inhibition, % at 12.5 µM; hit rate 0.44% among 27,000; AID 2322; in the data active = inhibition above about 20%; inconclusive = no clear call, values can overlap the other calls
Target sequence (Q9BYT3 whole entry, looked up): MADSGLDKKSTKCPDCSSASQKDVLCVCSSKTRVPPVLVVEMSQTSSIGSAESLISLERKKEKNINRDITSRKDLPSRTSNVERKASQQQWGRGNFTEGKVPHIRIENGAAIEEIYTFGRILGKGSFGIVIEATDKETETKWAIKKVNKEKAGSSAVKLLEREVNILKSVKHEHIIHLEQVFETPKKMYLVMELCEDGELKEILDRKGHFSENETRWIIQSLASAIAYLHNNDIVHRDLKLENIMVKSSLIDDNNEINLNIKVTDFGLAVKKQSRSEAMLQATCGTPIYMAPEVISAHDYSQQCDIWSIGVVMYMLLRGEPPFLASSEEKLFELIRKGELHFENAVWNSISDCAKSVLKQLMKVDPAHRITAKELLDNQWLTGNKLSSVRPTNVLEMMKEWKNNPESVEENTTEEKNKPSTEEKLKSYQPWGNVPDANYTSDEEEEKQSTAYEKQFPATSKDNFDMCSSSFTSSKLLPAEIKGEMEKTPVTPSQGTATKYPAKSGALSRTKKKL
Large screens that a line does not name were inactive.

O=[N+]([O-])c1c(NCCO)ccc2nonc12	none (no result: PD-1 reversal)
CC(C)(O)[C@H]1O[C@H]2CC[C@@]3(C)[C@@](O)(CC[C@H]4Cc5c([nH]c6ccccc56)[C@@]43C)C2=CC1=O	NOMO-1 viab inconclusive (no result: PD-1 reversal)
Cc1ccccc1NC1=NCC(C)(C)S1	none (no result: STK33 inh)
C[C@H]1O[C@@H](O[C@H]2[C@@H](O)C[C@H](O[C@H]3[C@@H](O)C[C@H](O[C@H]4CC[C@@]5(C)[C@H](CC[C@@H]6[C@@H]5CC[C@]5(C)[C@@H](C7=CC(=O)OC7)CC[C@]65O)C4)O[C@@H]3C)O[C@@H]2C)C[C@H](O)[C@@H]1O	NOMO-1 viab 124
COC1CC(OC2C(C)OC(OC3C(C)OC(OC4C(C)OC(O[C@H]5CC[C@@]6(C)C(=CC[C@]7(O)C6CC(OC(=O)c6ccccc6)[C@@]6(C)[C@]7(O)CC[C@@]6(O)C(C)=O)C5)CC4OC)CC3OC)CC2OC)OC(C)C1O (stereo partly drawn)	NOMO-1 viab 120
Nc1ccc(CCN2CCN(c3cccc(C(F)(F)F)c3)CC2)cc1	none (no result: PD-1 reversal)
O=c1c2ccccc2[nH]c(=S)n1-c1cc(C(F)(F)F)cc(C(F)(F)F)c1	none (no result: STK33 inh)
NC(N)=NC(N)=Nc1ccc(Cl)cc1	none (no result: STK33 inh)
CC1(C)C2CC(=O)[C@]3(C)C(CC[C@@]4(C)[C@H](c5ccoc5)OC(=O)C5OC543)[C@@]2(C)[C@@H](O)C[C@H]1O (stereo partly drawn)	none (no result: PD-1 reversal)
CO[C@H]1C[C@H](OC2CCC3(C)C4CCC5(C)C(C6=CC(=O)OC6)CC(OC(C)=O)C5(O)C4CC[C@H]3C2)O[C@@H](C)[C@@H]1O (stereo partly drawn)	NOMO-1 viab 109
COC(=O)[C@H]1O[C@@H]2C[C@H]3OC(n4cnc5c(N)ncnc54)[C@H](OC)[C@H]3O[C@@]2(O)[C@@H](O)[C@@H]1O (stereo partly drawn)	none
COc1cc2c(cc1O)C[C@H]1c3c(cc(O)c(OC)c3-2)CCN1C	none (no result: PD-1 reversal)
CCOP(=S)(OCC)SCn1c(=O)oc2cc(Cl)ccc21	none (no result: PD-1 reversal)
OC(Cc1ccncc1)C(Cl)(Cl)Cl (stereo not drawn)	none
C[C@]1(C(=O)O)CCC[C@]2(C)c3cc(O)ccc3CC[C@@H]12	none (no result: NOMO-1 viab, PD-1 reversal)
C=CCC1(NCCc2ccccc2)CCCCC1	none (no result: STK33 inh)
C[C@H](N)C(=O)N[C@@H](C)C(=O)N[C@@H](Cc1ccccc1)C(=O)CCl	NOMO-1 viab 114 (no result: PD-1 reversal)
CN1CCc2cc(O)cc3c2[C@H]1Cc1ccc(O)c(O)c1-3	NOMO-1 viab 105 (no result: PD-1 reversal)
N#CC(C#N)=Cc1ccc(O)c(O)c1	none
COc1cc2c(cc1O)C1Cc3ccc(OC)c(O)c3CN1CC2 (stereo not drawn)	NOMO-1 viab 117
COc1ccc(C[C@H]2NC[C@H](O)[C@H]2OC(C)=O)cc1	NOMO-1 viab 120 (no result: PD-1 reversal)
CC(C)(C)c1cc(C=C(C#N)C#N)cc(C(C)(C)C)c1O	NOMO-1 viab 97
CC(CO)NC(=O)C1C=C2c3cccc4[nH]cc(c34)CC2N(C)C1 (stereo not drawn)	none (no result: PD-1 reversal)
O=C1CCCC2C3CC(CN12)[C@@H]1CCCCN1C3 (stereo partly drawn)	none (no result: PD-1 reversal)
C[C@H]1CN([C@@H](C)CO)C(=O)CCCn2cc(nn2)CO[C@H]1CN(C)C(=O)Oc1ccc2ccccc2c1	none (no result: NOMO-1 viab, PD-1 reversal)
Fc1ccc(C(OCCN2CCN(C/C=C/c3ccccc3)CC2)c2ccc(F)cc2)cc1	NOMO-1 viab 120 (no result: PD-1 reversal)
CC12C/C(=C\c3ccccc3)C(=O)C[C@@H]1CCC1C2CCC2(C)C1CC[C@]2(C)O (stereo partly drawn)	none (no result: STK33 inh)
C/C1=C/C(=O)O[C@@H]2C[C@@H](CC[C@H](C)/C=C\CC1)O[C@@](O)([C@@H]1CSC(=O)N1)C2	NOMO-1 viab 114 (no result: PD-1 reversal)
CC(=O)OC1CN2CCC1CC2 (stereo not drawn)	none (no result: PD-1 reversal)
COC[C@H]1OC(=O)c2coc3c2[C@@]1(C)C1=C(C3=O)C2CCC(=O)[C@@]2(C)C[C@H]1OC(C)=O (stereo partly drawn)	NOMO-1 viab inconclusive
Clc1ccc(C2CC3CCC2N3)cn1 (stereo not drawn)	none
CC(=O)O[C@@H](c1nc2ccccc2c(=O)n1[C@@H]1C[C@@]2(OC1=O)c1ccccc1N1C(=O)[C@H](C)N(O)[C@@H]12)C(C)C	NOMO-1 viab 84
C/C(CC(c1ccccc1)c1c(O)c2ccccc2oc1=O)=N/O (stereo not drawn)	none (no result: STK33 inh)
CNC(=O)O/N=C/C(C)(C)SC	none (no result: PD-1 reversal)
CC(C)(O)c1cc(O)c2c(c1)CCC1C(C)(C(=O)O)CCCC21C (stereo not drawn)	none
Cn1c[n+](C)cc1C(O)c1ccccc1 (stereo not drawn)	none (no result: STK33 inh)
COc1ccc2c(c1OC)C(=O)O[C@@H]2[C@@H]1c2cc3c(cc2CCN1C)OCO3	none (no result: PD-1 reversal)
N#C/C(=C\c1ccc(O)cc1)C(=O)O	STK33 inh 27 (no result: PD-1 reversal)
COc1ccc(CC2(CCc3ccncc3)C(=O)NC(=O)N(c3ccc(Cl)cc3)C2=O)cc1OC (stereo not drawn)	none
C=CC(C)(C)[C@]12C=C(OC)C(=O)N3/C(=C/c4cnc[nH]4)C(=O)N[C@@]31N(OC)c1ccccc12	NOMO-1 viab 101
CO[C@H]1[C@H](O)[C@H](O[C@H]2CC[C@]3(C)C4CC[C@]5(C)[C@H](C6=CC(=O)OC6)CC[C@]5(O)C4CC[C@@H]3C2)O[C@@H](C)[C@@H]1O (stereo partly drawn)	NOMO-1 viab 123
COC(=O)c1ccc(OP2(=O)COc3ccccc3OC2)cc1	none (no result: STK33 inh)
COc1ccc(CC2c3cc(OC)c(OC)cc3CCN2C)cc1OC (stereo not drawn)	none
c1ccc(CCCN2CCN(CCOC(c3ccccc3)c3ccccc3)CC2)cc1	NOMO-1 viab 104 (no result: PD-1 reversal)
CC(O)CNCCNc1ccc([N+](=O)[O-])c2cccnc12 (stereo not drawn)	none
COc1cc2c(cc1O)[C@@H]1Cc3ccc(OC)c(O)c3CN1CC2	NOMO-1 viab 108 (no result: PD-1 reversal)
Cc1ccc(C(C)C)cc1OP1(=O)COc2ccccc2OC1	none (no result: STK33 inh)
COc1ccc2c(c1O)-c1c3c(cc4c1C(C2)N(C)CC4)OCO3 (stereo not drawn)	none (no result: NOMO-1 viab, PD-1 reversal)
Fc1ccc(C(OCCN2CCN(CCCc3ccccc3)CC2)c2ccc(F)cc2)cc1	NOMO-1 viab 103 (no result: PD-1 reversal)
c1ccc2sc(C3(N4CCCCC4)CCCCC3)cc2c1	none (no result: PD-1 reversal)
C[C@H](CO)N1C[C@H](C)[C@H](CN(C)C(=O)Oc2cccc3ccccc23)OCc2cn(nn2)CCCC1=O	none (no result: NOMO-1 viab, PD-1 reversal)
CCCN1CCc2cc(O)cc3c2[C@H]1Cc1ccc(O)c(O)c1-3	NOMO-1 viab 109 (no result: PD-1 reversal)
C[C@H]1OC(O[C@H]2[C@@H](O)CC(O[C@H]3[C@@H](O)C[C@H](O[C@H]4CC[C@]5(C)C6CC[C@]7(C)[C@@H](C8=CC(=O)OC8)[C@@H](O)C[C@]7(O)[C@@H]6CC[C@@H]5C4)O[C@@H]3C)O[C@@H]2C)C[C@H](O)C1O (stereo partly drawn)	NOMO-1 viab 107 (no result: PD-1 reversal)
CCc1ccc(CN2CCN(Cc3cccc(OC)c3)CC2)cc1	none (no result: STK33 inh)
COc1ccc2c(c1)/C(=C/c1cnc[nH]1)C(=O)N2	NOMO-1 viab 98, STK33 inh 79
FC(F)(F)c1ccc2c(c1)N(CCCN1CCN(CCCl)CC1)c1ccccc1S2	NOMO-1 viab 99
Cn1c2c(c3ccccc31)CCNCC2	none (no result: PD-1 reversal)
C=C1CC[C@]2(O)[C@]3(C)C[C@@]4(O)O[C@@]2([C@@H]1O)[C@]1(O)[C@@]3(O)[C@H]([C@H](OO)c2ccc[nH]2)[C@](C)(C(C)C)[C@@]14C	none
